# From the supplement of paper PMC10849652
# Of roughly 7,900 targets only a part is listed; those with a hit were picked by preference. About 0.6% of all pairs of compound and target were hits. Unmarked numbers belong to inactive results.
# Legend:
# Experiment in all cases: log2 fold change, soluble protein after heating vs DMSO (PISA); higher = thermal stabilisation; K562 cells, 10 uM, 30 min; active = over 0.2 and 3.5 SD of the protein, either way, in both replicates (recomputed)
# [1] = compound: C#Cc1cccc(Nc2ncnc3cc(OCCOC)c(OCCOC)cc23)c1 [erlotinib]
# In short: (§1)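 Aliquots of K562 cells (2×10^6 cells/mL) treated with 10 μM compound for 30 min were heated for 3 min over 48°C-58°C. After pooling and extraction in PBS with 0.5% NP-40 at 4°C, soluble protein from a 21,000xg, 90 min spin was quantified by TMTpro 16plex LC-MS/MS with channel sums equalised. Thermal stability is expressed against control samples, from duplicates, as a log2 fold change.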
# [2] = compound: C/C(=N\NC(=O)C1=CC(=CC=C1)S(=O)(=O)N2CCOCC2)/C3=C(C=CC(=C3)Cl)O
# In short: as §1
# [3] = compound: C1=CC(=C(C=C1Cl)C2=NC3=NC=CN=C3C(=N2)NC4=CC=NC=C4)F
# In short: as §1
# [4] = compound: C1=CC(=CC=C1C2=NC3=C(N2)C=C(C=C3)C(=O)N)OC4=CC=C(C=C4)Cl
# In short: as §1
# [5] = compound: C1=CC2=C(C=CC(=C2)/C=C\3/C(=O)NC(=NCC4=CC=CS4)S3)N=C1
# In short: as §1
# [6] = compound: C1=CC2=NC=CN=C2C=C1/C=C/3\C(=O)NC(=O)S3
# In short: as §1
# [7] = compound: C1=CC=C(C=C1)C2=NC(=C(N2)C3=CC=NC=C3)C4=CC(=C(C=C4)Cl)O
# In short: as §1
# [8] = compound: C1=CC=C2C(=C1)C3=NNC4=CC=CC(=C43)C2=O
# In short: as §1
# [9] = compound: C1CCN(C1)C(=O)NC2=CC=CC(=C2)NC3=NC=C(C(=N3)NCCC4=CN=CN4)Br
# In short: as §1
# [10] = compound: C1CN(CCC1(CC2=CC=C(C=C2)Cl)N)C3=NC=NC4=C3C=CN4
# In short: as §1
# [11] = compound: C=CC(=O)N1CCC[C@@H](n2nc(-c3ccc(Oc4ccccc4)cc3)c3c(N)ncnc32)C1 [ibrutinib]
# In short: as §1
# [12] = compound: CC(=O)c1cnc2ccc(-c3cc(Cl)c(O)c(Cl)c3)nc2c1N[C@H]1CC[C@H](CN(C)C)CC1
# In short: as §1
# [13] = compound: CC(C)(C)Cn1c(N)nc2ccc(-c3[nH]c(C(C)(C)C)nc3-c3ccc(F)cc3)nc21 [ralimetinib]
# In short: as §1
# [14] = compound: CC(C)(O)CC(=O)NCCn1ccc2ncnc(Nc3ccc(Oc4cccc(C(F)(F)F)c4)c(Cl)c3)c21
# In short: as §1
# [15] = compound: CC(C)C1=C2N=C(C=C(N2N=C1)NCC3=CC=CC=C3)NCCCCCCN
# In short: as §1
# [16] = compound: CC(C)C[C@@H](C=O)NC(=O)[C@H](CC(C)C)NC(=O)[C@H](CC(C)C)NC(=O)OCc1ccccc1
# In short: as §1
# [17] = compound: CC1=C(C(CC(=O)N1)C2=CC=C(C=C2)C(F)(F)F)C(=O)NC3=C(C=C4C(=C3)C=NN4)F
# In short: as §1
# [18] = compound: CC1=C(C2=C(C=C1)C(=O)C3=CC=CC=C3N2CCCN)C
# In short: as §1
# [19] = compound: C1COCCN1CCN2C3=CC=CC=C3N=C2NC(=O)C4=CC(=CC=C4)[N+](=O)[O-] [IRAK-1-4 Inhibitor I]
# In short: as §1
# [20] = compound: CC(C)N(C[C@H]1O[C@@H](n2cnc3c(N)ncnc32)[C@H](O)[C@@H]1O)[C@H]1C[C@@H](CCc2nc3cc(C(C)(C)C)ccc3[nH]2)C1 [pinometostat]
# In short: as §1
# Chain of UniProt P55008 (P55008 whole entry, looked up): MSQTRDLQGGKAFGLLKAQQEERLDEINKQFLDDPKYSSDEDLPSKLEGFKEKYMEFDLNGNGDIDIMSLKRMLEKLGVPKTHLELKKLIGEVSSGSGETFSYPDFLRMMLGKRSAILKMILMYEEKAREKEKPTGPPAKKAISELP
# Chain of UniProt Q9NP58 (Q9NP58 whole entry, looked up): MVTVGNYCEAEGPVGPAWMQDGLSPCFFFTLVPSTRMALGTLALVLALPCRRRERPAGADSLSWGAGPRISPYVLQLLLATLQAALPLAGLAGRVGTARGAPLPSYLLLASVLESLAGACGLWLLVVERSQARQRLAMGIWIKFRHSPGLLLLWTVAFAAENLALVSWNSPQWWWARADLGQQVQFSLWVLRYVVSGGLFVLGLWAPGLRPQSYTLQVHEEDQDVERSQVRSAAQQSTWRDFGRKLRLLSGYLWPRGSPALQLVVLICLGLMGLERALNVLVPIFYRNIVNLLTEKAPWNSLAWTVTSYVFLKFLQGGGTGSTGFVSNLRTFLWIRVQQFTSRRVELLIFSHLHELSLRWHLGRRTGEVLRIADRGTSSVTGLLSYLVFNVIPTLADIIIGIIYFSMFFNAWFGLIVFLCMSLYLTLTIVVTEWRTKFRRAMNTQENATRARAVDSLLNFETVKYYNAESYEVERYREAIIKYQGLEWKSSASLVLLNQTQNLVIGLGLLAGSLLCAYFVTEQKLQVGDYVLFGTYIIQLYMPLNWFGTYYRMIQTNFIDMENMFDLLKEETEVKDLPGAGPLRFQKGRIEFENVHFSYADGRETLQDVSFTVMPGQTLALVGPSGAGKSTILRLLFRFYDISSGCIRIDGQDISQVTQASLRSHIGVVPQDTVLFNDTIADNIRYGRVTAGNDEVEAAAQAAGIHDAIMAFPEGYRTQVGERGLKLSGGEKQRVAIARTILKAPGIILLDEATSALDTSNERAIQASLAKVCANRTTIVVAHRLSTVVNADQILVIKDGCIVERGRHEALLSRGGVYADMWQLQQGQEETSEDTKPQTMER
# Chain of UniProt Q9NWX5 (Q9NWX5 whole entry, looked up): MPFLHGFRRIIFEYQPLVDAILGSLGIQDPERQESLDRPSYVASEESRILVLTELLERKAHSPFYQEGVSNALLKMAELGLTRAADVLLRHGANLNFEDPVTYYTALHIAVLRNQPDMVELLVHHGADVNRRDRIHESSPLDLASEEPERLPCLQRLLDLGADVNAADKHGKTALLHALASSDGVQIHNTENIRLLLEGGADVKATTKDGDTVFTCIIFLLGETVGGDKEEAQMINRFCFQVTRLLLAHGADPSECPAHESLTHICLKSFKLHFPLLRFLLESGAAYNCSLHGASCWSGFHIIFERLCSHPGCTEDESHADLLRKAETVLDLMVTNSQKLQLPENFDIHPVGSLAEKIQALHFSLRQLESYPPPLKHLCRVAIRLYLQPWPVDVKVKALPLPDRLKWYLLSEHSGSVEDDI
# Chain of UniProt Q9Y312 (Q9Y312 whole entry, looked up): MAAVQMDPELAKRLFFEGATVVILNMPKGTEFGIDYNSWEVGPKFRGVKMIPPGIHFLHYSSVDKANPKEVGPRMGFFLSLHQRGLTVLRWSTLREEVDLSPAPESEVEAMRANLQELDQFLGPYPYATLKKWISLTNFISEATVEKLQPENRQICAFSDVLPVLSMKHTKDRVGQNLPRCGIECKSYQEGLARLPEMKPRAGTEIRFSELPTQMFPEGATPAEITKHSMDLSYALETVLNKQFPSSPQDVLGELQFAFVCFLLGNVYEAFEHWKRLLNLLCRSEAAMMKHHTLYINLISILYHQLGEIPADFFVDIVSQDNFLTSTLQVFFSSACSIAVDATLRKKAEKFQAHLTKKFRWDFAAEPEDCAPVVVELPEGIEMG
# Chain of UniProt Q92934 (Q92934 whole entry, looked up): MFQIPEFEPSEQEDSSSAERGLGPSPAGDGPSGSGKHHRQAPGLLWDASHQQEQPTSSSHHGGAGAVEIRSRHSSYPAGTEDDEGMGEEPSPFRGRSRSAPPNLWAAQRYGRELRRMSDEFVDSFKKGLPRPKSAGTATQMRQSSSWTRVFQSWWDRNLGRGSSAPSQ
# Chain of UniProt P42331 (P42331 whole entry, looked up): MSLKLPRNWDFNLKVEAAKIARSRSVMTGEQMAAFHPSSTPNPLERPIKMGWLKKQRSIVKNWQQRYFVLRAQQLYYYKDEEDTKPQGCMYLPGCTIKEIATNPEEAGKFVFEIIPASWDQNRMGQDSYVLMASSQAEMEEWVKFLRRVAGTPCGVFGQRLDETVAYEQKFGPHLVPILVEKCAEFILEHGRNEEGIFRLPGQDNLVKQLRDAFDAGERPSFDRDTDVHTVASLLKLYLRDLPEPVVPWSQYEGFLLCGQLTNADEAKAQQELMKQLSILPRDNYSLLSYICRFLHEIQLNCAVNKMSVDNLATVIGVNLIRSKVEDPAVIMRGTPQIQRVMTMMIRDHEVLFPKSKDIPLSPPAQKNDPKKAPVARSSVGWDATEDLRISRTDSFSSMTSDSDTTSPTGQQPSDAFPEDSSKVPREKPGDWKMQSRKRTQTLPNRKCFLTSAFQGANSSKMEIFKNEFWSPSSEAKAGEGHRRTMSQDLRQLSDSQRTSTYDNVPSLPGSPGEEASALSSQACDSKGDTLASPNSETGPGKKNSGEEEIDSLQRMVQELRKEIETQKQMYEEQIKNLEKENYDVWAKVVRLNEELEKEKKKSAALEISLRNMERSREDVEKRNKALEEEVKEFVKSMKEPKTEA
# Chain of UniProt P56211 (P56211 whole entry, looked up): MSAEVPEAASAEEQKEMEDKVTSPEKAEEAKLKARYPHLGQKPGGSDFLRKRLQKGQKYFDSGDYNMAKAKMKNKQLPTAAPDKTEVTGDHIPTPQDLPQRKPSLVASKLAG
Target,log2 fold change [1],log2 fold change [2],log2 fold change [3],log2 fold change [4],log2 fold change [5],log2 fold change [6],log2 fold change [7],log2 fold change [8],log2 fold change [9],log2 fold change [10],log2 fold change [11],log2 fold change [12],log2 fold change [13],log2 fold change [14],log2 fold change [15],log2 fold change [16],log2 fold change [17],log2 fold change [18],log2 fold change [19],log2 fold change [20]
BRD4 (UniProt O60885),-0.151,0.078,0.054,0.003,0.025,-0.003,0.213,-0.002,-0.121,-0.117,-0.018,-0.254,-0.174,-0.011,0.094,-0.035,0.047,0.101,,
AIF1 (UniProt P55008),0.155,-0.02,0.09,0.08,-0.051,0.093,0.058,-0.126,,,0.012,0.028,-0.112,0.035,-0.033,0.07,,,,
ABCB6 (UniProt Q9NP58),0.017,0.045,0.029,0.037,-0.003,0.069,0.087,-0.056,-0.057,0.023,0.003,0.021,0.051,-0.073,-0.489 (active),-0.007,-0.058,0.065,-0.018,0.037
ASB6 (UniProt Q9NWX5),-0.024,-0.603 (active),-0.263,-0.067,0.184,-0.084,0.101,-0.032,,,-0.108,0.039,0.343,-0.274,-0.055,0.069,0.059,,0.106,-0.031
BAD (UniProt Q92934),0.049,0.079,0.022,0.124,0.083,0.023,0.01,0.025,,,0.024,-0.061,-0.054,0.077,-0.04,-0.041,0.065,,0.057,0.012
ARHGAP25 isoform 4 (UniProt P42331),0.07,0.165,0.109,-0.284,0.042,-0.192,,-0.062,0.052,-0.147,-0.064,-0.16,,-0.465,-0.961 (active),,-0.418,0.066,,
ARPP19 (UniProt P56211),-0.01,0.003,0.076,-0.032,-0.061,0.041,0.026,0.014,-0.024,-0.018,-0.009,0,0.048,-0.051,0.048,-0.071,0.069,-0.074,0.052,-0.157
AAR2 (UniProt Q9Y312),0.075,0.089,-0.113,0.057,0.103,0.049,-0.003,-0.137,-0.008,0.043,0.02,0.021,-0.002,-0.062,-0.012,0.104,-0.074,-0.035,0.039,0.024
